PfM18AAP inh – PfM18AAP inhibitors, malaria aminopeptidase, primary screen, biochemical, QFRET, recombinant enzyme; AID 1822, 2009; H-Glu-NHMec fluorogenic cleavage; 290,000 tested, 1.2% active; inhibition, % at 7.35 µM; M18 aspartyl aminopeptidase (Plasmodium falciparum 3D7);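 active = inhibition above the campaign mean inhibition over all tested compounds plus 3 SD, cut at about 28% in these data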;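 also: 0% = plate median of test compound wells and 100% = 2 mM ZnCl2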
Mot1-301 SUMO – yeast Mot1-301 growth rescue at high temperature, primary screen, SUMOylation pathway inhibitor project, S. cerevisiae, ATP luminescence, 38.5C; S. cerevisiae Mot1-301 growth rescue; percent above DMSO median, 100 means doubled; growth rescue, % at 18.8 µM; 320,000 tested, 1% active;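 active = every valid replicate shows activation above 250% relative to neutral control wells; inactive = the rest, any valid replicate at or below 250%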;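 also: OY570 slx delta 5 strain wells were the positive control but not used for scaling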
HIF act – HIF pathway transcriptional activators, primary screen, cell-based, U2OS HRE-luciferase, luminescence. activation, % at 7.5 µM (by protocol). 300,000 tested, 0.32% active. U2OS HRE-luciferase reporter; normalized: DMSO 0%, desferrioxamine 100%;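 active = mean activation of at least 10% of the iron chelator positive control signal, with at least half of replicates also reaching 10%; inconclusive = mean and replicate majority disagree about reaching 10%; inactive = mean and most replicates under 10%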
ALR H2O2 inh – inhibitors of human ALR sulfhydryl oxidase, primary screen, biochemical, H2O2 detection, HRP-luminol luminescence, single point; inhibition, % (test concentration not listed); 290,000 tested, 3.8% active; purified ALR, DTT oxidation;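 active = mean replicate inhibition above about 79%, with every replicate also reaching it, limit read from the data; inconclusive = only one of the two criteria met; inactive = mean below limit and not every replicate reaching it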
Target sequence (P55789 whole entry, looked up): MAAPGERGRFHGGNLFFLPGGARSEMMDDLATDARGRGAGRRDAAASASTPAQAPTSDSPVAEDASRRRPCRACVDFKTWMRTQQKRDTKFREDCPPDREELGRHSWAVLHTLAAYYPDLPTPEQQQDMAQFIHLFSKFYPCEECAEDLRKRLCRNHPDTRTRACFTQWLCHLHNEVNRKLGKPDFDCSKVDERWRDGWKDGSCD
The depositor's hits bear a star; i = inactive; u = inconclusive; x = not tested or not shown. Only some compounds are listed: those with a hit (about 5.3% of all), similar ones and a draw of the others.

SMILES	PfM18AAP inh	Mot1-301 SUMO	HIF act	ALR H2O2 inh
O=C(CN1CCCc2ccccc21)NCCc1ccc(F)cc1	4.9	127.3	0.0	108.4*
Cc1ccc(O)c(CNc2cccc3cccnc23)c1	18.0	13.3	-0.6	x
CN(C)c1ccc(NC(=O)c2ccc(N3CCOCC3)nc2)cc1	2.4	-10.4	2.3	99.7*
Clc1ccc(-c2nc3cnccn3c2NC2CCCC2)cc1	12.7	-0.4	0.0	98.7*
COc1ccc(-c2nn(-c3ccccc3)cc2C(N)=O)cc1OC	-1.0	69.3	-5.3	2.8
C=CCNC(=O)c1ccccc1S(=O)c1ccccc1C#N (configuration not stated)	-1.7	116.2	0.1	98.9*
O=C(NC(=S)Nc1ccccn1)c1cc(-c2ccccc2)nc2ccccc12	5.4	-13.3	183.8*	5.1
NC(=O)c1ccc(SCC(=O)OCC(=O)NCc2cccs2)c([N+](=O)[O-])c1	x	-9.4	x	x
Brc1ccc(C=Nc2ccc3c(c2)OCCOCCOCCO3)s1	10.6	23.4	-2.6	89.1*
CC(C)CSc1nc2c(=O)[nH][nH]c(=O)c2n1Cc1ccccc1	-2.0	14.7	-0.1	17.5
CCOC(=O)[C@H]1[C@H]2COc3ccccc3[C@@H]2N2C(=O)c3c(C)cc(C)cc3NC(=O)[C@@]12C	x	-11.9	x	x
Clc1ccc(/C=N/Nc2ncnc3nc[nH]c23)cc1	-0.1	x	2.5	93.1*
COC(=O)c1ccc(NC(=S)NC2CCCCC2)cc1	5.3	110.3	1.3	3.1
C[C@]12C[C@H](O)[C@@H]3c4ccc(O)cc4CCC3[C@@H]1CCC2=O (some centres not stated)	-3.4	352.6	-0.3	x
O=C1CC(C(=O)Nc2ccc(F)cc2)S/C(=N\N=C\c2ccco2)N1 (configuration not stated)	-5.2	2.0	-0.1	95.9*
Cc1ccc(Nc2nc(CSc3nnnn3-c3ccccc3)cs2)cc1	3.5	14.2	1.1	9.3
O=C(Cc1c(F)cccc1Cl)Nc1cccc(S(=O)(=O)NC2=NCCCCC2)c1	x	27.3	0.0	x
COc1ccc(-n2c(CNC(=O)c3cc(OC)c(OC)c(OC)c3)n[nH]c2=S)cc1	3.8	-12.1	-0.1	93.4*
C/C(CCC1CC(C)OC1=O)=N/Nc1nc(-c2ccccc2)cs1 (configuration not stated)	15.3	40.6	0.7	98.5*
Cc1cc(C2C(C#N)=C(N)SC(N)=C2C#N)c(C)s1	11.5	-18.1	-2.7	99.1*
COc1ccc(CCNC(=S)N2CCN(S(=O)(=O)c3ccccc3)CC2)cc1	x	-12.2	-0.1	-1.1
CCCC(=O)NC(c1ccccc1)c1ccc2cccnc2c1O (configuration not stated)	7.0	-5.1	50.7*	-3.8
CC1CN(Cc2cc(=O)n3ccsc3n2)CC(C)O1 (configuration not stated)	-2.9	277.5*	-0.5	-13.7
COc1ccc(N2C(=NC(=O)CCC3CCCC3)SC3CS(=O)(=O)CC32)cc1 (configuration not stated)	1.4	-6.6	70.8*	-2.8
CC(=O)Nc1nc(-c2ccc3c(c2)CCO3)cs1	-5.0	4.3	1.0	-9.8
SMILES	PfM18AAP inh	Mot1-301 SUMO	HIF act	ALR H2O2 inh
CC(C)N(CCc1ccncc1)C(=S)Nc1cccc(Cl)c1	5.9	-2.8	0.3	4.7
O=C(c1ccc(CS(=O)(=O)c2ccc(Br)cc2)o1)N1CCN(C2CCCCC2)CC1	-9.7	-13.4	x	-19.8
Cc1c(Cl)c(C(=O)NNC(=S)Nc2ccc(F)cc2)nn1C	19.1	i	1.2	80.8*
CC(C)N(c1ccccc1)c1ccc(NC(=S)NCCN(C)C)cc1	18.0	-12.4	0.2	98.9*
COc1ccccc1NC(=S)c1ccccc1	-5.1	41.0	0.6	x
CC(Sc1ccccc1)C(=O)Nc1ccccc1C(=O)N1CCOCC1 (configuration not stated)	1.6	-13.1	-0.3	-8.0
COc1ccc2c(c1OC)C(=O)N1c3ccccc3N=C(c3ccc([N+](=O)[O-])cc3)CC21 (configuration not stated)	24.1	-13.1	x	96.8*
COc1ccc(NC(=O)CSCC(=O)Nc2ccccc2N2CCCC2)cc1	x	18.7	0.7	98.8*
Cc1ccc(/C=C2/NC(=O)N(Cc3ccccc3)C2=O)s1	-4.3	-26.9	0.1	-3.8
O=C(CSc1nnc(CNC(=O)c2cccs2)o1)Nc1ccc2c(c1)OCO2	3.4	277.9	-37.1	46.1
O=C(CN1C(=O)C2C3C=CC(C3)C2C1=O)OCC(=O)c1ccc(Cl)cc1 (configuration not stated)	-3.4	x	-0.1	x
c1ccc(Nc2nc(-c3ccccn3)cs2)cc1	-3.1	61.2	1.3	31.3
CCOc1ccccc1NC(=O)N1CCC(NC(=O)C2CCCCC2)CC1	0.8	x	-1.4	x
CCCOc1ccc(N2C(=O)CC(N3CCC(c4nncn4CC)CC3)C2=O)cc1 (configuration not stated)	-3.6	307.3*	-0.1	0.4
COC(=O)CCC(=O)Nc1ccc(S(=O)(=O)Nc2cc(OC)nc(OC)n2)cc1	7.8	-10.9	0.5	-17.0
COc1ccc(CCN2C(=O)CC(NNC(=O)c3ccc(F)cc3)C2=O)cc1OC (configuration not stated)	1.7	9.4	-0.2	-11.7
CCOC(=O)c1c(C)[nH]c(C(C)=NNC(=O)c2cccs2)c1C	x	13.5	x	-0.9
COc1cc(C2C(C#N)=C(N)Oc3n[nH]c(-c4cccs4)c32)cc(OC)c1O (configuration not stated)	28.3*	24.4	-0.2	89.4*
CCNC(=S)NNC(=O)c1cc(-c2cccnc2)nc2ccccc12	6.7	-14.0	-0.3	88.0*
[O-]/[N+](=C\c1ccco1)c1ccc(Cl)cc1	12.5	35.0	3.5	0.3
Cc1cc(C)nc(NS(=O)(=O)c2ccc(NC(=O)COc3ccccc3F)cc2)n1	x	-4.3	x	52.3
CCN1CCN(C(=S)Nc2ccc(Cl)c(Cl)c2)CC1	-0.2	4.2	0.1	3.1
Cc1ccc(S(=O)(=O)c2nc(Nc3ccccc3C#N)sc2Cl)cc1	-0.3	-17.4	1.1	-3.9
CCc1nnc(NC(=O)CCc2ccccc2OC)s1	-1.9	0.7	-0.2	x
O=Nc1c(-c2c(O)[nH]c3cc(Br)ccc23)[nH]c2ccccc12	1.1	71.7	0.9	3.0
SMILES	PfM18AAP inh	Mot1-301 SUMO	HIF act	ALR H2O2 inh
Nn1cnnc1N/N=C/c1cc(Br)cc(Br)c1O	52.2*	-28.8	0.9	12.7
COc1ccc(/C=C2\C(=O)ON=C2c2ccccc2)cc1	23.6	-4.3	3.1	97.8*
CSc1nc(C)cc(C)c1C#N	-3.7	-2.3	103.4*	x
O=C(Nc1ncccc1O)c1ccc2c(c1)OCO2	x	-10.3	9.7*	6.9
O=C(CSc1nc2ccccc2s1)N1CCOCC1	9.4	3.0	1.6	97.2*
CC(=O)Nc1cccc(NC(=O)CSc2nccn2Cc2ccco2)c1	-3.6	-10.7	0.4	99.0*
Oc1cc2c(cc1O)C1c3ccc(O)c(O)c3OCC1(O)C2 (configuration not stated)	79.5*	-18.2	x	99.6*

Screening results (PubChem)
